Experimental data taken from PubChem BioAssay (NCI).
Values joined by “and” are separate entries in the source; they are usually repeats but may differ in a detail not shown here. Equal entries are not always repeated. The panel holds about 83,000 compounds, 20% with a hit somewhere; the sample as a whole holds those more often.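 Negative percent growth values reflect cell death: -40 means 40% of the cells present at the start died, and -100 means all died.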 Active and inactive are the calls of the source. Rule for the calls: active = growth percent below 10; inactive = the rest. Where a SMILES comes first, the peptide text is derived from it. The star is where a group is joined. Trt = c1ccc(C(c2ccccc2)(c2ccccc2)*)cc1; Cbz = O=C(OCc1ccccc1)*

Experiments:
Test in all cases: NCI-60 one-dose screen, 48 h (100 = growth as untreated, 0 = no growth, -100 = all killed)
[1] = tested on: SR leukemia; settings: 10 µM unless noted
[2] = tested on: RPMI-8226 leukemia; settings: 10 µM unless noted
[3] = tested on: OVCAR-8 ovarian; settings: 10 µM unless noted
[4] = tested on: OVCAR-5 ovarian; settings: 10 µM unless noted
[5] = tested on: OVCAR-4 ovarian; settings: 10 µM unless noted
[6] = tested on: SK-OV-3 ovarian; settings: 10 µM unless noted
[7] = tested on: IGROV1 ovarian; settings: 10 µM unless noted
[8] = tested on: HS 578T breast; settings: 10 µM unless noted
[9] = tested on: NCI/ADR-RES ovarian; settings: 10 µM unless noted
[10] = tested on: T-47D breast; settings: 10 µM unless noted
[11] = tested on: BT-549 breast; settings: 10 µM unless noted
[12] = tested on: MDA-MB-435 melanoma; settings: 10 µM unless noted
[13] = tested on: SW-620 colon; settings: 10 µM unless noted
[14] = tested on: MCF7 breast; settings: 10 µM
[15] = tested on: HCT-116 colon; settings: 10 µM unless noted
[16] = tested on: HCC-2998 colon; settings: 10 µM unless noted
[17] = tested on: KM12 colon; settings: 10 µM unless noted
[18] = tested on: OVCAR-3 ovarian; settings: 10 µM unless noted

| Compound | growth [1] | growth [2] | growth [3] | growth [4] | growth [5] | growth [6] | growth [7] | growth [8] | growth [9] | growth [10] | growth [11] | growth [12] | growth [13] | growth [14] | growth [15] | growth [16] | growth [17] | growth [18] |
| --- | --- | --- | --- | --- | --- | --- | --- | --- | --- | --- | --- | --- | --- | --- | --- | --- | --- | --- |
| CCC1OC(OC)C=CC1=O (configuration not stated) | 81.5% (inactive) | 110% (inactive) | 117% (inactive) | 123% (inactive) | 103% (inactive) | 102% (inactive) | 137% (inactive) | 96.9% (inactive) | 111% (inactive) | 95.1% (inactive) | 88.8% (inactive) | 98.6% (inactive) | 100% (inactive) | 89.9% (inactive) | 96.5% (inactive) | 122% (inactive) | 99.7% (inactive) |  |
| CCN(CC)CCOc1ccc(-c2nc3cc(Cl)ccc3s2)cc1 | -69.6% (active) | -12.2% (active) | 40.9% (inactive) | -0.127% (active) | 58.5% (inactive) | 59.9% (inactive) | -27.3% (active) | -29.2% (active) | -26.1% (active) | 22% (inactive) | 68% (inactive) |  | -52.9% (active) | 9.23% (active) | -69.3% (active) | -97.2% (active) | -99.2% (active) | -4.49% (active) |
| O=C(/C=C\c1cc(Br)ccc1O)/C=C/c1cc(Br)ccc1O | 1.17% (active) | 0.234% (active) | 3.86% (active) | -22.2% (active) | 15.2% (inactive) | 18.9% (inactive) | -16.9% (active) | 37.8% (inactive) | 7.59% (active) | 6.69% (active) | -12.3% (active) |  |  | 6.18% (active) | -97.8% (active) | -74.4% (active) | -71.5% (active) | -81.5% (active) |
| C/C=C1\SC(=S)NC1=O | 101% (inactive) | 101% (inactive) | 103% (inactive) | 94.9% (inactive) | 101% (inactive) | 92.4% (inactive) | 105% (inactive) | 104% (inactive) | 107% (inactive) | 92.6% (inactive) | 95.7% (inactive) | 101% (inactive) |  | 86.9% (inactive) | 96.9% (inactive) | 85% (inactive) | 106% (inactive) | 111% (inactive) |
| COc1ccccc1OC(=O)Oc1ccccc1OC | 103% (inactive) and 101% (inactive) | 105% (inactive) and 72.9% (inactive) | 103% (inactive) and 112% (inactive) | 117% (inactive) and 97.6% (inactive) | 114% (inactive) and 99% (inactive) | 112% (inactive) | 105% (inactive) and 97.2% (inactive) | 92.4% (inactive) and 102% (inactive) | 114% (inactive) and 95.8% (inactive) | 123% (inactive) and 100% (inactive) | 97% (inactive) | 112% (inactive) and 96% (inactive) | 94.6% (inactive) and 92.8% (inactive) | 96.1% (inactive) and 88.8% (inactive) | 99.9% (inactive) and 101% (inactive) | 102% (inactive) and 94.6% (inactive) | 107% (inactive) and 98% (inactive) | 119% (inactive) and 96.3% (inactive) |
| COC(=O)C(CSC(c1ccccc1)(c1ccccc1)c1ccccc1)NC(=O)C(CC(N)=O)NC(=O)OCc1ccccc1 (stereo not drawn) (Cbz-Asn-Cys(Trt)-OMe; configuration not given here) | -43.7% (active) | 2.8% (active) | 13.1% (inactive) | 67% (inactive) | 39.5% (inactive) | 14.2% (inactive) | 48.6% (inactive) | -20.4% (active) | 63.2% (inactive) | -0.975% (active) | 50.6% (inactive) | -37.3% (active) | 62.6% (inactive) | 32.3% (inactive) | 12.7% (inactive) | -18.7% (active) | 33% (inactive) | -5.78% (active) |
| C[N+](C)=c1ccc2nc3c(cc(NCCCNc4cc5oc6cc(=[N+](C)C)ccc-6nc5c5ccccc45)c4ccccc43)oc-2c1 | 6.05% (active) | 2.21% (active) | -5.6% (active) | 68.5% (inactive) | -100% (active) | 90.1% (inactive) | 19.1% (inactive) | 87.4% (inactive) | 6.53% (active) | 46.2% (inactive) | 61.6% (inactive) | -82.1% (active) |  | -52.4% (active) | -36.9% (active) | 23.7% (inactive) | 17.5% (inactive) | -54.5% (active) |
| CC(C)c1ccc2nc3ccc(C(=O)NCCN4CCN(c5ccccc5)CC4)cn3c(=O)c2c1 | 51.7% (inactive) | 20.5% (inactive) | 46.8% (inactive) | 91.1% (inactive) | 63.9% (inactive) | 93.4% (inactive) | 78.7% (inactive) | 59.2% (inactive) | 32.2% (inactive) | 28.5% (inactive) | 51.3% (inactive) |  | 87.4% (inactive) | 58.8% (inactive) | 53.6% (inactive) | 75.9% (inactive) | 67.2% (inactive) | 77.5% (inactive) |
| Nc1ncnc2c1ncn2C1OC(CO)C(O)C1O (configuration not stated) | 98.7% (inactive) and 21% (inactive) and 87.3% (inactive) | 101% (inactive) and 77.5% (inactive) and 112% (inactive) | 93.5% (inactive) and 56% (inactive) and 105% (inactive) | 122% (inactive) and 127% (inactive) | 123% (inactive) and 83.8% (inactive) and 91.7% (inactive) | 104% (inactive) and 100% (inactive) | 109% (inactive) and 104% (inactive) | 125% (inactive) and 77.9% (inactive) | 110% (inactive) and 72% (inactive) | 109% (inactive) and 9.96% (active) and 90.6% (inactive) | 101% (inactive) and 47.6% (inactive) and 123% (inactive) |  |  | 107% (inactive) and 10.7% (inactive) and 97% (inactive) | 108% (inactive) and 65% (inactive) and 90% (inactive) | 105% (inactive) and 31.2% (inactive) and 107% (inactive) | 116% (inactive) and 112% (inactive) and 114% (inactive) | 116% (inactive) and 89.8% (inactive) and 108% (inactive) |
| O=C(/C=C\c1ccccc1)N1c2ccccc2CC1c1c[nH]c2ccccc12 (configuration not stated) | 73.5% (inactive) | 55.9% (inactive) | 81% (inactive) | 76.8% (inactive) | 62% (inactive) | 60.5% (inactive) | 47.3% (inactive) | 75.3% (inactive) | 73.6% (inactive) | 23.4% (inactive) | 88.6% (inactive) |  | 78.2% (inactive) | 66.2% (inactive) | 23.1% (inactive) | 85.6% (inactive) | 64.4% (inactive) | 75% (inactive) |
| O=[N+]([O-])c1ccc2c(N=Nc3ccc4ccccc4c3O)c(O)cc(S(=O)(=O)O)c2c1 | 90.3% (inactive) | 96.8% (inactive) | 70.5% (inactive) | 106% (inactive) | 63% (inactive) | 90% (inactive) | 61.7% (inactive) | 105% (inactive) | 86.1% (inactive) | 96.1% (inactive) | 92.4% (inactive) | 97% (inactive) | 92.2% (inactive) | 98.6% (inactive) | 93.3% (inactive) | 94.4% (inactive) | 95.6% (inactive) | 41.4% (inactive) |
| CC(=O)Nc1cccc2cc(O)ccc12 | 108% (inactive) and 107% (inactive) and 99.6% (inactive) | 120% (inactive) and 112% (inactive) and 106% (inactive) | 106% (inactive) and 100% (inactive) and 94.3% (inactive) | 94.7% (inactive) and 93.2% (inactive) and 113% (inactive) | 119% (inactive) and 109% (inactive) and 98.8% (inactive) | 111% (inactive) and 115% (inactive) and 99.8% (inactive) | 97.2% (inactive) and 123% (inactive) | 132% (inactive) and 101% (inactive) and 98.5% (inactive) | 104% (inactive) and 113% (inactive) and 110% (inactive) | 97% (inactive) and 103% (inactive) | 118% (inactive) and 145% (inactive) and 94.5% (inactive) | 107% (inactive) and 117% (inactive) and 103% (inactive) | 104% (inactive) and 92% (inactive) and 98.7% (inactive) | 99.3% (inactive) and 99.8% (inactive) and 91.6% (inactive) | 85.9% (inactive) and 103% (inactive) and 91.2% (inactive) | 115% (inactive) and 108% (inactive) and 95% (inactive) | 110% (inactive) and 90.7% (inactive) and 103% (inactive) | 111% (inactive) and 105% (inactive) and 108% (inactive) |
| N#CSCc1ccc(CSC#N)c(Cl)c1 | 6.77% (active) | 41.9% (inactive) | 95.6% (inactive) | 96.7% (inactive) | 85.2% (inactive) | 115% (inactive) | 91.2% (inactive) | 94.1% (inactive) | 77.9% (inactive) | 68.4% (inactive) | 56.5% (inactive) | 40.6% (inactive) | 25.4% (inactive) | 22.7% (inactive) | 43.6% (inactive) | 102% (inactive) | 69.3% (inactive) | 77.9% (inactive) |
| O=C1c2ccccc2C(=O)c2sc(Nc3cccc(Cl)c3)nc21 | 2.67% (active) | 2.31% (active) | 1.49% (active) | -67.4% (active) | -9.21% (active) | 86.9% (inactive) | 0.883% (active) | -8.09% (active) | -16.9% (active) | 16% (inactive) | 61.5% (inactive) | -83.5% (active) | -54.6% (active) | -59% (active) | -29.9% (active) | -34.3% (active) | 24.6% (inactive) | -34.3% (active) |
